Test results published in PubChem BioAssay AID1053 (University of Pittsburgh Molecular Library Screening Center, 2008).
“And” between values parts separate entries of the source, which are not always exact repeats. Equal entries are not always repeated. The source made the active and inactive calls. The rule behind the calls is not given here.

target: Serine/threonine-protein kinase PLK1 (Homo sapiens) (UniProt P53350); test: Plk1 polo box domain binding inhibitors, SAR follow-up, biochemical, fluorescence polarization, purchased analogs (AID 1053); settings: Plk1 PBD fluorescence polarization peptide binding; at 20 µM; stronger effect = higher value
Sequence (P53350 whole entry, looked up, the tested form may be a part): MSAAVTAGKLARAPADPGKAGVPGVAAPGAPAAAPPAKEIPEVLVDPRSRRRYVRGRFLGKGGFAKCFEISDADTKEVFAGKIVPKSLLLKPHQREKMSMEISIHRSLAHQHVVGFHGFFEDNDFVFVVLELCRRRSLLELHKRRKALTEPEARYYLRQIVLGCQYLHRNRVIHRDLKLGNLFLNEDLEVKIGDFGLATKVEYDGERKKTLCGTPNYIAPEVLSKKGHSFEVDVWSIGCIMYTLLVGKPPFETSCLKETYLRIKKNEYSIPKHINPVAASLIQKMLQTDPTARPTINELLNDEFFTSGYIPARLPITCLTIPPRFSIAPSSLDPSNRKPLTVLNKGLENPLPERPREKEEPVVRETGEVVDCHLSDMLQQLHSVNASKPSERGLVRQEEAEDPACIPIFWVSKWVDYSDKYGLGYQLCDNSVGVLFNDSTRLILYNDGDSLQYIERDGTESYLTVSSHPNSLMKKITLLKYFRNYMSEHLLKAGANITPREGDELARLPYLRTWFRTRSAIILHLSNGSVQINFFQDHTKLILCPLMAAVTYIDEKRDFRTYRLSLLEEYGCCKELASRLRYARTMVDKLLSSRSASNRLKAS

inhibition, inactive:
CCOC(=O)c1ccc(NC(=O)C2C3C=CC(C3)C2(C)C(=O)O)cc1 (configuration not stated) -56.5%
CC(=O)N(CN1C(=O)c2ccccc2C1=O)c1cc(C)ccc1C -34.4%
CCn1nc(-c2ccc(C(F)(F)F)cc2)nc2c(=O)n(C)c(=O)nc1-2 10.8%
CC(=O)N(/N=C1\Sc2ccccc2C1=O)c1ccccc1[N+](=O)[O-] 32%
CC(=O)N(CN1C(=O)c2ccccc2C1=O)c1ccc(C)cc1 -31.4%
CCOc1cc(-c2nnc3[nH]c(=O)n(C)c(=O)c3n2)ccc1OC(C)C 15.8%
CCCCCOC(=O)c1ccc(NC(=O)c2ccc([N+](=O)[O-])cc2)cc1 28.2%
CC(=O)N(CN1C(=O)c2cccc([N+](=O)[O-])c2C1=O)c1ccc2c(c1)oc1ccccc12 -35.9%
O=c1cc[nH]c2cc(N3CCOCC3)c(F)cc12 -49%
CCOC(=O)c1ccc(N=Cc2c(O)n(CC)c(=O)[nH]c2=O)cc1 -76.6%
CCOC(=O)c1ccc(NC(=O)c2c(C)cc(=O)oc2C)cc1 -118%
CCOC(=O)c1ccc(NC(=O)c2cc3ccccc3c(=O)o2)cc1 -35.6%
COc1ccccc1N(CN1C(=O)c2ccc([N+](=O)[O-])cc2C1=O)C(C)=O -55.2%
CC(=O)Oc1ccccc1N(/C=C1/Sc2ccccc2C1=O)C(C)=O -290%
CC(=O)N(/N=C1\Sc2ccccc2C1=O)c1ccccc1 24.7%
CCOC(=O)c1ccc(NC(=O)C2CCCCC2C(=O)O)cc1 (configuration not stated) -39.1%
COc1ccc(N(/C=C2\Sc3ccccc3C2=O)C(C)=O)cc1 -312%
CC(=O)N(/C=C1\Sc2ccccc2C1=O)c1ccc(C)c(C)c1 -217%
CCOC(=O)c1ccc(N=Cc2c(O)n(-c3cccc(C)c3)c(=O)[nH]c2=O)cc1 -57.1%
CC(=O)N(CN1C(=O)c2ccccc2C1=O)c1ccccc1Cl -37.3% and -49.8%
COC(=O)c1ccc(N(/N=C2\Sc3ccccc3C2=O)C(C)=O)cc1 -20.9%
CCOC(=O)N1CCN(c2cc3nccnc3cc2F)CC1 -52.1%
Cc1ccccc1-c1nc2c(=O)n(C)c(=O)nc-2n(C)n1 36.2% and 24.8%
O=C1NC(=O)C(=Cc2cc(Cl)c(OCc3ccc(C(=O)O)cc3)c(Cl)c2)C(=O)N1 -37.4%
Cn1c(=O)[nH]c2nnc(-c3ccc(F)cc3)nc2c1=O -42.3%
O=C1NC(=O)C(=Cc2ccccc2OCCOc2ccccc2)C(=O)N1 -20.6%
CCn1nc(-c2cccc(Cl)c2)nc2c(=O)n(C)c(=O)nc1-2 -5.43% and -17.8%
CC(=O)N(CN1C(=O)c2ccccc2C1=O)c1ccc(F)cc1 -46.9%
CCn1nc(-c2ccccc2Br)nc2c(=O)n(C)c(=O)nc1-2 34.5%
CCCOC(=O)c1ccc(NC(=O)c2c(F)c(F)c(F)c(F)c2F)cc1 -41.6%
CCn1nc(-c2ccc(C(=O)OC)cc2)nc2c(=O)n(C)c(=O)nc1-2 -9.29%
CCOC(=O)c1ccc(NC(=O)C2C3CCC(C3)C2C(=O)O)cc1 (configuration not stated) -61.5%
CCOC(=O)c1ccc(N=Cc2c(O)n(C)c(=O)n(C)c2=O)cc1 -54.3%
CCCCCC(=O)N(CN1C(=O)c2ccccc2C1=O)c1ccc(OCc2ccccc2)cc1 -7.17%
CCOC(=O)c1ccc(NC(=O)c2ccc(NC(=O)CC)cc2)cc1 -9.03%
CC(=O)N(/N=C1\Sc2ccccc2C1=O)c1cccc(C)c1 20.1%
CC(=O)N(CN1C(=O)c2ccc(Br)cc2C1=O)c1ccc(Cl)cc1 -43%
